Measured values published in the OligoGym collection.

target: GPR64; test: pooled miR-30 sensor sort-seq; sequence = guide strand; conditions: shRNA
Also: reference of the scale not given here.

| Sequence | sensor-assay potency score (higher = more potent) |
| --- | --- |
| TAGTGTTGACATTCGCAGGGGC | 0.711 |
| TTGGTTTACAGTCTGCTTCTTT | 0.449 |
| TTCTATAATCTGACTACTGGGG | -0.476 |
| TTGAATACTGGTTTTTCGCTGG | 0.838 |
| ATTATCAGTATCTTCTTCCAGG | -0.212 |
| TTGAAGAGCTGGACACTCCTTG | 0.677 |
| TAAAGTAACATCATTGAGGCTT | 0.0974 |
| TAAGCTTAAAGTAACATCTGGA | 0.962 |
| TAACAATCAACAATGTACCATG | -0.826 |
| TAGTGTATTGTTTAAAACCAAC | -1.45 |
| TAGTCTACTCTCCTGTTCCTAA | -0.669 |
| TACATGTAGCAACAATAGCAGT | -1.27 |

target: GPRC5B; test: as above; conditions: shRNA

| Sequence | sensor-assay potency score (higher = more potent) |
| --- | --- |
| AAGAGGTACATGGTCATCCAGG | -1.02 |
| TTGTTCTCCATATAGGCCCGCG | -1.02 |
| TACCATGTCGTAGATGAGGGCC | -0.116 |
| TTGAACTTGCCGCACAGAGTGA | -0.846 |
| TTCGGAGAGCTGCATTGTGTTC | -1.86 |
| TTGGGAAATCCTGCTGTTCGGA | -0.702 |
| TTGAGCACGACGGCCATCTCAG | -1.15 |
| ATACACGTTGCTTCTAAACGGA | -0.0127 |
| TGCTGCAGCTTGACATTGCCGA | -0.579 |
| TTCCACCTCTTGAACTTGCCGC | -0.546 |
| ATGAGCATCAGGAGCAGTGTGA | -1.27 |
| TACACGTTGCTTCTAAACGGAG | -1.35 |

target: GPRC5C; test: as above; conditions: shRNA

| Sequence | sensor-assay potency score (higher = more potent) |
| --- | --- |
| TAGTACAGGGGGTTGAGGCCTT | 0.25 |
| TCCTTCGGACGGAACTTTGTGC | -0.974 |
| TTCGGACGGAACTTTGTGCATC | -0.913 |
| TCACAGAGGAGCAAGATCCAGG | -0.72 |
| ATGGTGAGCACAAACGTGGTGA | -0.43 |
| TCGTAAGCTCCTTCGGACGGAA | -0.916 |
| TGATGTCGTAAGCTCCTTCGGA | -0.537 |
| AAGACCTGAGAGTTCTTGCCGT | 0.1 |
| TTCTTGCCGTCTTTCGGCGGTG | -1.04 |
| ATGATGGTGAGCACAAACGTGG | -1.32 |
| TTGGTGTCCTGCACAAAGGGGA | -0.48 |
| TGAGGTTGCAGGAATCTCCAGA | 0.399 |
